The target in this experiment is furin, P09958. The experiment can be described thus: furin cleavage Z-score vs untreated control; higher = more cleavage, active = 3.5 or more, inactive = 1 or less, 8 variable residues between constant flanks. The method in brief:
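To give the cleavage Z-score, log read counts were set against furin-free reactions, lowess-adjusted and scaled by median absolute deviation. These counts came from PCR adapter-tagged, sequenced DNA released when purified furin cut 8-mer peptides fused to a cDNA oligonucleotide and held on magnetic beads by their N-terminus. Digests were 0.01 ml, 1:10 enzyme:substrate, in 50 mM HEPES pH 7.5 with CaCl2 and NaCl, for 7.5, 15 or 30 min.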

The list shows a part of the results. The true hit rate is not given.

Chain of furin, P09958 (P09958 whole entry, the tested form may be a part): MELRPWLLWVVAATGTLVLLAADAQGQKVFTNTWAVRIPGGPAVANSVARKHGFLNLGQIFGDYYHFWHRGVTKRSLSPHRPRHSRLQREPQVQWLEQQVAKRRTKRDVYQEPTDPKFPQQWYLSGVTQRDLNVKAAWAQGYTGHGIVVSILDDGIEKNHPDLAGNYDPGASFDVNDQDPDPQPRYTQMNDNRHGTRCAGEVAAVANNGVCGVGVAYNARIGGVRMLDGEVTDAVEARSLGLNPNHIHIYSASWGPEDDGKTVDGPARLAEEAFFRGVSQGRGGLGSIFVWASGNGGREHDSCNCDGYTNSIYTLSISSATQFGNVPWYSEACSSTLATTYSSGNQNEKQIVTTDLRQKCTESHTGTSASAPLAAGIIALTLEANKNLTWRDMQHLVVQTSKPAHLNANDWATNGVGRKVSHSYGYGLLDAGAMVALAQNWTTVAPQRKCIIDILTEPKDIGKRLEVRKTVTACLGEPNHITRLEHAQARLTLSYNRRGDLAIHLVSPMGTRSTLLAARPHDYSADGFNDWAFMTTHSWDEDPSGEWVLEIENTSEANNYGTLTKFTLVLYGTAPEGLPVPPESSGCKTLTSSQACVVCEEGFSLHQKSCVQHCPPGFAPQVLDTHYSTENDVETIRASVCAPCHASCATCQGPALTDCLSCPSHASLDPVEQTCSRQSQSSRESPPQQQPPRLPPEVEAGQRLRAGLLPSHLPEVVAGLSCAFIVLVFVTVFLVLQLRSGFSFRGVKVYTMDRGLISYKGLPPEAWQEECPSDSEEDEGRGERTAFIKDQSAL

In the case of CAEYTTPCSGAGNASASA [HC1969], the “furin cleavage Z-score” value reads like this: (7.5 min) -0.151 (inactive); (15 min) -0.366 (inactive); (30 min) -0.644 (inactive).

As to CAWFCLLLLAAGNASASA [HC1657], the “furin cleavage Z-score” value (7.5 min) was -0.863 (inactive), the “furin cleavage Z-score” value (15 min) was -0.454 (inactive) and the “furin cleavage Z-score” value (30 min) was -2.53 (inactive).

For CACREVPCHRAGNASASA [HC2440], the “furin cleavage Z-score” value is, setting by setting: (7.5 min) -0.508 (inactive); (15 min) -2.04 (inactive); (30 min) -1.44 (inactive).

On to CAAKRRQKREAGNASASA [FS-1110], for which the “furin cleavage Z-score” value is 12.9 (active) (7.5 min), 13 (active) (15 min) and 8.62 (active) (30 min).

On to CASERSQPRGAGNASASA [HC187], for which the “furin cleavage Z-score” value reads like this: (7.5 min) 0.546 (inactive); (15 min) 0.429 (inactive); (30 min) 0.503 (inactive).

CAPRRRKGRNAGNASASA [FS-1473]: the “furin cleavage Z-score” value runs as follows: (7.5 min) 10.1 (active); (15 min) 11.5 (active); (30 min) 9.35 (active).

As to CATVLDQAETAGNASASA [HC826], the “furin cleavage Z-score” value (7.5 min) was 1.14, the “furin cleavage Z-score” value (15 min) was 0.395 (inactive) and the “furin cleavage Z-score” value (30 min) was -0.728 (inactive).

In the case of CASIRRQKREAGNASASA [FS-563], the “furin cleavage Z-score” value was 11.3 (active) (7.5 min), 10.3 (active) (15 min) and 8.38 (active) (30 min).

As for CAQTNWQKLEAGNASASA [HC1036], the “furin cleavage Z-score” value by setting is: (7.5 min) 0.636 (inactive); (15 min) -0.515 (inactive); (30 min) -0.384 (inactive).

Turning to CATVRRQKREAGNASASA [FS-1175], the “furin cleavage Z-score” value runs as follows: (7.5 min) 12.4 (active); (15 min) 13.7 (active); (30 min) 9.11 (active).

As for CAWRQEMGGNAGNASASA [HC1277], the “furin cleavage Z-score” value is, setting by setting: (7.5 min) 0.884 (inactive); (15 min) -0.41 (inactive); (30 min) 1.35.

As for CAYFSMVGNWAGNASASA [HC341], the “furin cleavage Z-score” value reads like this: (7.5 min) -0.31 (inactive); (15 min) -0.533 (inactive); (30 min) -2.31 (inactive).

Take CAVLSRQKREAGNASASA [FS-206]: the “furin cleavage Z-score” value (7.5 min) is 11.7 (active), the “furin cleavage Z-score” value (15 min) was 9.59 (active) and the “furin cleavage Z-score” value (30 min) is 8.73 (active).

CAPRRHWTTQAGNASASA [HC308]: the “furin cleavage Z-score” value was 0.172 (inactive) (7.5 min), -0.306 (inactive) (15 min) and 0.325 (inactive) (30 min).

For CAVLSDFKTWAGNASASA [HC1154], the “furin cleavage Z-score” value (7.5 min) is -0.128 (inactive), the “furin cleavage Z-score” value (15 min) was -0.333 (inactive) and the “furin cleavage Z-score” value (30 min) was -0.963 (inactive).

Consider CAPRRRQQREAGNASASA [FS-1551], for which the “furin cleavage Z-score” value is 6.3 (active) (7.5 min), 4.83 (active) (15 min) and 5.13 (active) (30 min).

CACKPLLREEAGNASASA [HC1229]: the “furin cleavage Z-score” value is, setting by setting: (7.5 min) -2.56 (inactive); (15 min) 0.033 (inactive); (30 min) 0.531 (inactive).

Turning to CATTPCAGSWAGNASASA [HC61], the “furin cleavage Z-score” value runs as follows: (7.5 min) -1.21 (inactive); (15 min) 0.988 (inactive); (30 min) 1.04.

With CASFDPLVAEAGNASASA [HC1288], the “furin cleavage Z-score” value reads like this: (7.5 min) -1.29 (inactive); (15 min) -0.652 (inactive); (30 min) 0.659 (inactive).

Turning to CAWLERTMRSAGNASASA [FS-108], the “furin cleavage Z-score” value is 4.21 (active) (7.5 min), 5.66 (active) (15 min) and 4.38 (active) (30 min).

Turning to CACAVRHMRSAGNASASA [FS-1513], the “furin cleavage Z-score” value reads like this: (7.5 min) 0.659 (inactive); (15 min) 0.712 (inactive); (30 min) 1.2.

Regarding CAEARRTMRSAGNASASA [FS-228], the “furin cleavage Z-score” value is 6.84 (active) (7.5 min), 6.18 (active) (15 min) and 7.34 (active) (30 min).

Regarding CALEVVTSTWAGNASASA [HC987], the “furin cleavage Z-score” value is, setting by setting: (7.5 min) 0.41 (inactive); (15 min) 0.551 (inactive); (30 min) 1.7.

Turning to CAEVVTSTWAAGNASASA [HC2243], the “furin cleavage Z-score” value by setting is: (7.5 min) -0.622 (inactive); (15 min) 0.588 (inactive); (30 min) -0.814 (inactive).

In the case of CAVVCCSMIYAGNASASA [HC2064], the “furin cleavage Z-score” value (7.5 min) is -0.191 (inactive), the “furin cleavage Z-score” value (15 min) is -0.994 (inactive) and the “furin cleavage Z-score” value (30 min) was 0.202 (inactive).

With CACFRKHPDAAGNASASA [HC453], the “furin cleavage Z-score” value was -1.37 (inactive) (7.5 min), -1.46 (inactive) (15 min) and -0.48 (inactive) (30 min).

Consider CACFRRSKRAAGNASASA [FS-1514], for which the “furin cleavage Z-score” value reads like this: (7.5 min) 9.65 (active); (15 min) 9.01 (active); (30 min) 6.16 (active).

In the case of CAGSSRRFRAAGNASASA [FS-1003], the “furin cleavage Z-score” value runs as follows: (7.5 min) -0.163 (inactive); (15 min) 1.3; (30 min) 2.13.

Turning to CAGSPPSVASAGNASASA [HC1257], the “furin cleavage Z-score” value by setting is: (7.5 min) -0.959 (inactive); (15 min) -1.08 (inactive); (30 min) 0.309 (inactive).

CARWRRTKGAAGNASASA [FS-1873]: the “furin cleavage Z-score” value is -0.133 (inactive) (7.5 min), -1.53 (inactive) (15 min) and -0.0248 (inactive) (30 min).

As to CACVRRSPCAAGNASASA [FS-2118], the “furin cleavage Z-score” value runs as follows: (7.5 min) -0.381 (inactive); (15 min) -1.71 (inactive); (30 min) -0.39 (inactive).

Turning to CAGSPRSKRAAGNASASA [FS-788], the “furin cleavage Z-score” value reads like this: (7.5 min) 11.2 (active); (15 min) 9.92 (active); (30 min) 8.49 (active).

For the sequence CARWRRSKRAAGNASASA [FS-959], the “furin cleavage Z-score” value (7.5 min) is 11.1 (active), the “furin cleavage Z-score” value (15 min) is 11.6 (active) and the “furin cleavage Z-score” value (30 min) is 8.46 (active).

CAGVLTTSCGAGNASASA [HC1512]: the “furin cleavage Z-score” value (7.5 min) was -0.572 (inactive), the “furin cleavage Z-score” value (15 min) was 0.491 (inactive) and the “furin cleavage Z-score” value (30 min) was -0.869 (inactive).

Regarding CAATQLRRHIAGNASASA [HC288], the “furin cleavage Z-score” value is -0.217 (inactive) (7.5 min), 0.529 (inactive) (15 min) and 1.16 (30 min).

Regarding CAYASRGIRPAGNASASA [FS-1618], the “furin cleavage Z-score” value (7.5 min) is -0.625 (inactive), the “furin cleavage Z-score” value (15 min) was -0.502 (inactive) and the “furin cleavage Z-score” value (30 min) is -1.11 (inactive).

In the case of CAAGARKKRAAGNASASA [FS-970], the “furin cleavage Z-score” value reads like this: (7.5 min) 6.63 (active); (15 min) 6.95 (active); (30 min) 6.49 (active).

As to CASHQKKKRAAGNASASA [FS-1486], the “furin cleavage Z-score” value runs as follows: (7.5 min) 4.35 (active); (15 min) 2.8; (30 min) 4.35 (active).

Consider CAGGQRKKRAAGNASASA [FS-1125], for which the “furin cleavage Z-score” value (7.5 min) was 8.55 (active), the “furin cleavage Z-score” value (15 min) is 7.61 (active) and the “furin cleavage Z-score” value (30 min) is 6.45 (active).

CAGGQIVGGVAGNASASA [HC174]: the “furin cleavage Z-score” value is, setting by setting: (7.5 min) -1.23 (inactive); (15 min) -1.41 (inactive); (30 min) -1.78 (inactive).

CAAQQRKKRAAGNASASA [FS-1306]: the “furin cleavage Z-score” value reads like this: (7.5 min) 6.17 (active); (15 min) 6.15 (active); (30 min) 6.14 (active).

With CAAGAGAGAGAGNASASA [NE3], the “furin cleavage Z-score” value (7.5 min) was -0.934 (inactive), the “furin cleavage Z-score” value (15 min) was -0.656 (inactive) and the “furin cleavage Z-score” value (30 min) was -0.752 (inactive).

With CAAGARLVVLAGNASASA [HC830], the “furin cleavage Z-score” value is 1.19 (7.5 min), 0.934 (inactive) (15 min) and 0.0298 (inactive) (30 min).

Turning to CALREVPCHRAGNASASA [HC2425], the “furin cleavage Z-score” value was -0.109 (inactive) (7.5 min), -0.538 (inactive) (15 min) and -0.256 (inactive) (30 min).

The record behind these values is the supplement of paper PMC3545927.
